HCV inh: HCV inhibition. Huh7.5.1 HCVcc-Cre infection, luciferase reporter, 44 h. Potency, µM (highest dose often 41.8 µM), for inactives: top-dose activity change, negative = inhibition, usual class: inhibitors. hit rate 3.4% among 340,000. AID 651820; note: potency is the fitted concentration of half-maximal effect
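Infectious HCVcc-Cre (~0.5 moi) was added to cells just after compound, with cells seeded 4 h earlier at 1,000 per well. Luciferase activity after 44 h culture reported infection; substrate was incubated 15 min at room temperature before reading.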
FBPA Giardia inh: inhibitors of Giardia lamblia fructose-1,6-bisphosphate aldolase | purified Giardia FBPA | Potency, µM (titrated, usually from 59.6 µM), inactives show top-dose activity, negative = inhibition, usual class: inhibitors | hit rate 0.71% among 290,000 | AID 2451; note: potency is the fitted concentration of half-maximal effect; nearly all actives have a fitted effect of over 55% in size
Target sequence (A8B2U2 whole entry, looked up): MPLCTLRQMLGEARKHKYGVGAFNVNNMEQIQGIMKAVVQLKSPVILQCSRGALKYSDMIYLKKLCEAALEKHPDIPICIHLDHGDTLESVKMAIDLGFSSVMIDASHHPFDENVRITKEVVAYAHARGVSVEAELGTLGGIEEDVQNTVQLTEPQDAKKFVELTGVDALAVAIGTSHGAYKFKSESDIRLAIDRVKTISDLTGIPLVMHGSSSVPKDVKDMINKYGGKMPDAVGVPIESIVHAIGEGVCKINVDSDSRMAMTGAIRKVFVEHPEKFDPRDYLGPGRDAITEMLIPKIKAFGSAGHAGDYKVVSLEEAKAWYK
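40 nM FBPA preincubated 10 min at RT with compound (up to 57.5 uM final), then substrate plus GAPDH/TPI/NAD/arsenate coupling and diaphorase/resazurin added. Fluorescence read after 20 min at RT, 525/598 nm.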
HCMV antiviral: human cytomegalovirus inhibition | HFF cells, HCMV-luciferase reporter, 72 h; active compounds read low | activity change, negative = inhibition, % at 57.5 µM | hit rate 4.5% among 410,000 | AID 1259415; in the data active = activity change below about -60%; inconclusive = no clear call, values can overlap the other calls; inactive = above about -39%
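Screen run at 2 compound doses on HFFs infected with reporter HCMV, MOI 1 PFU/cell. Luciferase activity from cell lysates at 72 h post infection gave inhibition relative to buffer-only and Salinomycin wells.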
LASV entry inh: Lassa virus entry inhibition. Potency, µM (titrated, usually from 37.9 µM), inactives show at the highest dose activity change, negative = inhibition, actives largely listed as inhibitors. Lassa virus pseudotype entry inhibition, cell reporter. hit rate 1.2% among 300,000; calls by dose curve; tested in HEK293 cells; note: potency is the fitted concentration of half-maximal effect; nearly all actives have a fitted effect of over 50% in size
Marburg entry inh: blocks Marburg virus binding to or entry into cells; Marburg virus pseudotyped entry inhibition, cell reporter; Potency, µM (series often up to 37.8 µM), without a hit: at the top dose activity change, negative = inhibition, usual class: inhibitors; hit rate 1.8% among 300,000; AID 540276; calls by dose curve; tested in HEK293 cells; note: potency is the fitted concentration of half-maximal effect
FMDV antiviral: foot and mouth disease virus antiviral activity | FMDV antiviral cell-based qHTS | Potency, µM (titrated, usually from 57.9 µM), for inactives: at the top dose activity change, negative = inhibition, hits mostly inhibitors | hit rate 1.2% among 410,000 | AID 1159524; calls by dose curve; tested in HEK293T cells; note: read-out not given here; potency is the fitted concentration of half-maximal effect; nearly all actives have a fitted effect of over 45% in size
* = called active by the depositor; ? = inconclusive; . = not tested or not shown; + = active, no number; [ ] = remark or other dose. In the library only some 8.3% were active in any assay of this set; here they are far more common. Unless noted, calls come from the whole dose curve; as a rule, active = well fitted curve in the direction sought with a large enough effect; inconclusive = small, poorly fitted or top-dose-only effect, or another doubt; inactive = no such curve, though single readings can be large; an effect the other way counts as inactive or inconclusive. % is set by controls: 0 for no effect and ±100 for the full control effect.

SMILES	HCV inh	FBPA Giardia inh	HCMV antiviral	LASV entry inh	Marburg entry inh	FMDV antiviral
CCN(CC)C(=O)[C@H]1C[C@H](CC(=O)NCc2cccc(C(F)(F)F)c2)C(=O)N2CCc3c([nH]c4ccc(Cl)cc34)[C@]12C	?	.	-7	.	.	?
O=C(CCl)Nc1cc(-c2ccccc2)nn1-c1ccccc1	14µM*	0%	-87*	?	5.2µM*	-67%
CC(C)(C)Nc1nc(OCC#N)nc(N2CCCCC2)n1	?	17%	?	.	.	?
CCCOc1ccccc1/C=C1\SC(N2CCCCC2)=NC1=O	10µM*	-4%	-82*	?	?	17%
O=C(CN1CCCN(S(=O)(=O)c2ccc(Br)cc2)CC1)Nc1cccc(C(F)(F)F)c1	.	.	1	0%[46.1 µM]	?	-30%
O=C(CCN1CCc2ccccc21)c1ccc2c(c1)OCCO2	?	-16%	22	-23%	?	10%
CC(=O)OCC1OC(C#CC2=CCCCC2)C=CC1OC(C)=O (stereo not drawn)	.	-3%[12.9 µM]	.	.	.	.
COC(=O)[C@@H](NC(=O)N1CCc2nc(-c3ccccc3)c3c(c2C1)CO[C@@H](C)C3)C(C)C	.	3%[12.9 µM]	.	.	.	.
C[C@@H]1CC2=CCCC2[C@]2(O1)C(=O)N(Cc1ccc(F)cc1)c1cccc(Br)c12 (stereo partly drawn)	.	.	.	.	8%[14.2 µM]	.
O=C(Cn1c(-c2ccccc2)c[n+]2ccsc12)c1ccc([N+](=O)[O-])cc1	10µM*	-6%	-99*	-17%	?	0%
COCCNCCCCOc1ccc(Br)cc1C	10µM*	-22%	-9	?	?	-13%
COCC(=O)N1CCC2(CC1)CN(c1cccc(-c3ccccc3)c1)C2	.	2%	.	.	.	-15%
COc1ccc2c(c1)[C@@]13CCCCC1[C@@H](C2)N(C)CC3 (stereo partly drawn)	.	0%	.	.	.	-15%
CN(C)S(=O)(=O)N1CCC(Oc2cccc(C(=O)N3CCCCCC3)c2)CC1	?	.	-14	?	?	-18%
Cc1nc(CN(C)C(=O)c2cc(COc3ccc4ncccc4c3)on2)cs1	?	-2%	-65*	?	?	?
COc1ccc(-c2cn3c(n2)sc2cc(C(=O)NCCc4ccc(OC)cc4OC)ccc23)cc1	.	.	.	5%[46.1 µM]	.	-12%
O=C(Nc1cccc(S(=O)(=O)N2CCCCC2)c1)c1ccc(S(=O)(=O)C(F)F)cc1	?	-9%	-64*	?	4.5µM*	28µM*
O=C(/C=C/c1ccc(F)cc1)Nc1cccc(S(=O)(=O)N2CCOCC2)c1	10µM*	.	-3	-27%	?	-21%
COc1ccc(-c2nc(CNS(=O)(=O)c3ccc(F)cc3)cs2)cc1	.	.	-73*	?	-20%[46.1 µM]	?
CCn1c2ccccc2c2cc(/C(C)=N/O)ccc21	10µM*	-3%	13	5%	?	-2%
Cc1cc(=O)n2[nH]c(-c3ccc(C(C)(C)C)cc3)cc2n1	10µM*	-6%	-63*	?	?	-23%
Cc1cc(NC(=O)c2cc(-c3cccnc3)nc3c(C)c(C)ccc23)no1	?	5%	-64*	-15%	?	?
C#CCN1C=CC(=O)[C@@H](O)[C@H]1c1ccccc1Br	5.6µM*	.	-12	.	.	-11%
Cc1ccc(-c2cc(-c3ccc(C)cc3O)[nH]n2)cc1	-29%	8%	293	.	.	36%
CCOC(=O)c1ccc(-c2ccc3c(=O)c4ccccc4n(C)c3c2)cc1F	52%	-1%	-69*	.	.	9%
SMILES	HCV inh	FBPA Giardia inh	HCMV antiviral	LASV entry inh	Marburg entry inh	FMDV antiviral
CCn1c2c(c3cc(Cl)ccc31)CCCC2=O	?	0%	43	.	.	0%
CC(C)(C)c1ccc(CSc2ccc(S(=O)(=O)N3CCOCC3)cn2)cc1	10µM*	.	?	.	.	?
Cc1cc(C)c2c(CN3CCN(Cc4ccccc4)CC3)cc(=O)oc2c1	?	?	-62*	.	.	0%
CCOc1ccc(NC(=O)CN2C(=O)C(C)SC(C)C2=O)cc1 (stereo not drawn)	6%	-1%	-65*	8%	1%[46.1 µM]	6%
CCOc1ccccc1N1Cc2cc(C)c(C)cc2C1	?	-7%	3	.	.	1%
CC(C)N1C(=O)/C(=C\c2nc3ccccc3c(=O)[nH]2)c2ccccc21	?	19%	77	?	?	40µM*
Cc1ncc2c(c1CNC(=O)c1ccc3c(c1)OCO3)CCN(C(=O)c1cccc(-n3cccn3)c1)C2	.	.	.	.	.	0%
COc1ccc2[nH]c(C)c(CN3CCCCC3)c(=O)c2c1	5%	-1%	-40	0%	-17%	.
O=C(Nc1cnn(Cc2ccc(F)cc2)c1)c1cc(-c2cccs2)on1	8.9µM*	0%	16	-9%	-15%	-5%
CN1[C@@H]2CC[C@H]1CC(OC1c3ccccc3CCc3ccccc31)C2 (stereo partly drawn)	1.3µM*	-6%[21.7 µM]	-38	.	.	?
Cc1ccccc1-n1c(=O)/c(=C/c2ccco2)s/c1=C(/C#N)C(=O)Nc1ccccc1	.	.	.	.	-28%	.
Cn1c(=O)n(C)c2cc(N3CCCCC3)c(NC(=O)c3ccc(Cl)cc3)cc21	.	.	4	-17%[46.1 µM]	1%[46.1 µM]	-8%
COc1cc(NC(=O)c2cccc(C)c2)ccc1NC(=O)c1cc2ccccc2o1	?	5%	-87*	.	.	-21%
Cc1ccc(N2CCN(C(C(=O)Nc3c(C)cccc3C)c3ccccc3OC(F)(F)F)CC2)cc1 (stereo not drawn)	.	.	-16	.	.	-17%

From PubChem BioAssay
